Source: PubChem (National Center for Advancing Translational Sciences (NCATS))
Vif-A3F inh: qHTS for Inhibitors of Vif-A3F Interactions: qHTS; Potency, µM (titrated, usually from 46.1 µM), for the others: at the top dose activity, negative = active; 390,000 compounds, 0.2% hits; HeLa A3F-eYFP + Vif (tagged APOBEC3F with the HIV-1 protein that degrades it), YFP fluorescence increase; also: potency is read from the fitted curve at half-maximal effect; % of control where 0% means no effect; nearly all actives have a fitted effect of over 65% in size
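Fluorescence increase (Ex 488/Em 500-530) after overnight compound treatment at 37 deg C flags inhibition of Vif-driven A3F-eYFP loss in stable HeLa A3F-eYFP/Vif cells seeded overnight beforehand.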
TRPML1 ag: qHTS for Agonists of the Human Mucolipin Transient Receptor Potential 1 (TRPML1); 410,000 compounds, 0.12% hits; AID 624414, 2012; TRPML1-expressing cells, Ca2+ dye fluorescence, FDSS; activation, % (no concentration beside the values); in the data active = activation above about 50%; inconclusive = mostly about 30% to 49%; also: 0% is about no effect
Target sequence (Q9GZU1 whole entry, looked up): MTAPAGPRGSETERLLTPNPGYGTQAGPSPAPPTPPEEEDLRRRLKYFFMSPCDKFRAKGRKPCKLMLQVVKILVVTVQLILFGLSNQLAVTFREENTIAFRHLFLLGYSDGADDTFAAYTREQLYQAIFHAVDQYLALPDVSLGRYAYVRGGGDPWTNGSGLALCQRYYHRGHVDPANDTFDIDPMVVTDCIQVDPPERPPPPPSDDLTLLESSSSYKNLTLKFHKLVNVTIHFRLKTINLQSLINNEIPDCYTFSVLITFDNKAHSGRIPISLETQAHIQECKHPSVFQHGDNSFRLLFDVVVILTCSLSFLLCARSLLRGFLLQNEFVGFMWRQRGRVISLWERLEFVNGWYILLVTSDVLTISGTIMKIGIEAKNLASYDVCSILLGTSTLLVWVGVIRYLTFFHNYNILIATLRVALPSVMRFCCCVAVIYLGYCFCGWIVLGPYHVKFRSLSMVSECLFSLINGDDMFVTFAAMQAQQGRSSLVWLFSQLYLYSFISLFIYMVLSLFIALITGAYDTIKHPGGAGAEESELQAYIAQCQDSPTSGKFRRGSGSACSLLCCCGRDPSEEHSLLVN
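Agonist activity was taken from a 110 s kinetic Ca2+ dye read on the FDSS after pinning compounds onto TRPML1-DL cells. The cells were seeded at 1,500/well with Tet inducer, incubated about 16 h, then dye-loaded at room temperature.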
Vif-A3G inh: qHTS for Inhibitors of Vif-A3G Interactions: qHTS; DNA dC->dU-editing enzyme APOBEC-3G (Homo sapiens), Q9HC16; HeLa A3G-eYFP + Vif (tagged APOBEC3G with the HIV-1 protein that degrades it), YFP fluorescence, overnight; Potency, µM (highest dose often 46.1 µM), for the others: at the top dose activity, negative = active, usual class: inhibitors; 410,000 compounds, 0.076% hits; also: potency is read from the fitted curve at half-maximal effect; % is scaled to controls: 0 for no effect and ±100 for the full control effect; nearly all actives have a fitted effect of over 60% in size
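Read-out is eYFP fluorescence (Ex 488/Em 500-530) from Vif-expressing HeLa A3G-eYFP cells; more signal means A3G escaped Vif-mediated degradation. Cells plated overnight, compound pinned in, incubated overnight at 37 deg C.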
A-T KAP1 phos: qHTS Assay for Identifying a Potential Treatment of Ataxia-Telangiectasia; AID 485349, 2010; F2112 A-T fibroblasts, KAP-1 phosphorylation AlphaLISA; neocarzinostatin DNA damage 30 min before lysis; 320,000 compounds, 0.19% hits; Potency, µM (doses to about 57.5 µM), for the others: top-dose activation, hits mostly activators; also: potency is read from the fitted curve at half-maximal effect; % of control where 0% means no effect; nearly all actives have a fitted effect of over 45% in size
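ATM-like activity read as KAP-1 phosphorylation via AlphaLISA donor/acceptor antibody pairs after lysis and 6 hr at 25C. Cells were ATM-null patient fibroblasts (F2112, hTERT), dosed 60 min, then exposed to the DSB inducer NCS for 30 min.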
TRPML1 inh: qHTS for Inhibitors of the Human Mucolipin Transient Receptor Potential 1 (TRPML1). TRPML1-inducible cells, Ca2+ dye fluorescence, FDSS; hits give low values; inhibition of EC80 agonist-evoked calcium signal. Mucolipin-1 (Homo sapiens), Q9GZU1. activity change, negative = inhibition, % (no concentration beside the values). 390,000 compounds, 0.02% hits; in the data active = activity change below about -50%; inconclusive = between about -30% and that limit;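 also: stimulus is agonist 54-4 at its EC80 concentration; % is scaled to controls: 0 for no effect and ±100 for the full control effect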
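Tet-induced TRPML1-DL cells loaded with Ca8 no-wash calcium dye were read kinetically on FDSS. Compound addition was followed by EC80 agonist 54-4 (4 uM final); inhibition was read over 110 s.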
The depositor's hits bear a star; ? = inconclusive; / = no result shown; ! = not confirmed by another sample. Rows were chosen to be rich in hits. Some 0.54% of all compounds tested hit in one or more screens of this group. Unless noted, calls follow the shape of the dose curve; as a rule, active = well fitted curve in the direction sought with a large enough effect; inconclusive = small, poorly fitted or top-dose-only effect, or another doubt; inactive = no such curve, though single readings can be large; an effect the other way counts as inactive or inconclusive.

SMILES	Vif-A3F inh	TRPML1 ag	Vif-A3G inh	A-T KAP1 phos	TRPML1 inh
COc1ccc(CNC(=O)CN2C(=O)COc3ccccc32)c(OC)c1	10%	0	2%	/	6
COc1ccc(NC(=O)c2cccc3c(Br)cccc23)cc1	-4%	/	-6%	1%	/
CCCCN1CCCc2cc(CN(CCCN3CCOCC3)C(=O)Nc3ccc(CC)cc3)ccc21	0%	3	2%	/	20
C(=C\c1ccc2ccccc2n1)/c1ccc2ccccc2n1	/	0	-10%	/	/
CN(C)c1c(Cl)cc(/C=C/c2ccnc3ccccc23)cc1Br	/	-1	-13%	/	/
N#Cc1ccccc1NC(=O)CSc1nc(-c2ccccc2)cc(C(F)(F)F)c1C#N	11µM*	17	-30%	/	2
COc1ccc2[nH]cc(/C=C/c3cc[n+](C)cc3)c2c1	13µM*	4	11µM*	6%	-13
CCN(CC)c1ccc(C=C2C(=O)OC(c3ccccc3)OC2=O)cc1 (configuration not stated)	-20%	0	-1%	3%	-6
COc1ccc2nc(NC(=O)c3ccc(-n4nc(C)cc4C)cc3)sc2c1	-3%	68*	-7%	27%	9
COc1ccc(N/C=C\C(=O)c2ccc(Br)cc2)cc1OC	32µM*	5	-29%	-2%	33
CC(C)C[C@@H](CN=[N+]=[N-])N1CCN(CCc2ccccc2)CCC1=O	/	0	2%	/	/
CCC(C)Sc1cccc(-c2nc3ccc(C)cn3c2NCc2ccccc2)c1 (configuration not stated)	?	0	0%	22µM*	61
CC1=C(C(=O)Nc2ccccc2)C(c2cccc(Cl)c2)n2nc(SCC(=O)c3ccc(C)cc3)nc2N1 (configuration not stated)	-11%	0	-2%	/	-7
CCOC(=O)C1CCN(Cc2nnc(-c3ccccc3C)o2)CC1	1%	0	-2%	-3%	4
Cc1c(C(=O)Nc2ccccc2Cl)oc2ccc(S(=O)(=O)N3CCCCC3)cc12	-27%	0	-2%	/	19
CC(C)(C)n1ncc2c(=O)n(Cc3ccc(Cl)c(OC(F)(F)F)c3)cnc21	/	5	-1%	/	10
CCCN(CCC)C(=O)Cn1c(=O)n(-c2cccc(OC)c2)c(=O)c2c(C)c(C(=O)N(C)C)sc21	0%	1	2%	/	13
Cc1cc2nc(/C=C/c3nc4cc(C)c(C)cc4[nH]3)[nH]c2cc1C	4%	0	2%	22µM*	5
S=C(Nc1cccc2ccccc12)NN1CCOCC1	-5%	0	2%	-4%	-7
CCN(CC)c1ccc2cc(-c3nc(-c4ccccc4F)no3)c(=O)oc2c1	?	11	-26%	/	-18
Cc1cccc(C(=O)Nc2ccccc2SCC(=O)Nc2ccc(C)c(Cl)c2)c1	-9%	-1	1%	6%	47
COc1ccc2nc(N3CCCC3)c(C#N)cc2c1	11µM*	14	-14%	/	-8
CC(C)(C)[C@H]1CCC(=O)N(CCSc2ccc(Br)cc2)CC1	/	0	-6%	/	/
Cn1c(=O)c(NC2CCCCC2)c2c3c(cccc31)C(=O)c1ccccc1-2	-57%	100*	?	11%	?
CCOc1ccccc1NC(=O)Cn1c(=O)n(Cc2nc(C)no2)c(=O)c2ccccc21	-7%	-1	-1%	/	15
SMILES	Vif-A3F inh	TRPML1 ag	Vif-A3G inh	A-T KAP1 phos	TRPML1 inh
COc1cccc(C2CN(c3ccc(F)cc3F)N=C2c2cccs2)c1OC (configuration not stated)	-10%	1	0%	28µM*	0
CC(C)CCNC(=O)c1ccc2c(c1)NC(=O)C(C(C)C)N2 (configuration not stated)	5%	-1	-1%	/	12
O/C(=C\c1nc2ccccc2[nH]1)c1cccs1	-3%	1	-4%	0%	15
O=C(N=c1ccn(-c2nc3ccccc3nc2NS(=O)(=O)c2ccc(Cl)cc2)cc1)c1ccccc1Cl	/	/	/	5%	/
O=C(N/N=C/c1ccc([N+](=O)[O-])o1)c1cc2c(ccc3ccccc32)o1	7.9µM*	0	?	2%	21
O=c1cc2oc3cc(O)c(O)cc3c(-c3ccccc3O)c-2cc1O	?	16	-20%	-8%	14
CCN(CC)C(=O)Cn1c(=O)n(-c2ccc(Cl)cc2)c(=O)c2c3c(sc21)CCCCC3	0%	0	2%	/	-12
CC(C)(C)C(=O)NC(=S)NNC(=O)c1ccc(-c2ccccc2)cc1	4%	80*	-3%	-6%	4
Cc1cc(C2=NNC(=Nc3ccc(S(=O)(=O)N4CCOCC4)cc3)SC2)c(C)n1C	11%	-1	5%	32µM*	-12
COC(=O)c1c(-c2ccc(N(C)C)cc2)sc2ccc(OC)cc12	3%	2	-1%	25µM*	25
CCc1ccc2oc(C(=O)N(Cc3cccc(Cl)c3)Cc3ccco3)c(C)c2c1	1%	0	-2%	/	5
Cc1cccc(N2C(=O)c3cccc4c(N(C)CCO)ccc(c34)C2=O)c1	?	77*	?	-18%	-1
O=C(COC(=O)CNC(=O)c1ccc([N+](=O)[O-])o1)Nc1ncc(C(F)(F)F)cc1Cl	-23%	0	-1%	22µM*	6
Cc1[nH]c2ccccc2c1/C=N/Nc1ccc([N+](=O)[O-])cc1	10µM*	19	10µM*	1%	8
COc1cc(OC)c(C2Nc3cccc4cccc(c34)N2)c(OC)c1	11µM*	0	-1%	7%	7
C/C(CC(=O)Nc1cc(C)ccn1)=N\NC(=O)c1ccc(C)cc1	0%	1	1%	7%	-12
CSc1nsc(/C=C/Nc2ccc(O)cc2C)c1C#N	10µM*	0	?	4%	0
